The campaign covered roughly 290,000 compounds. About 27,000 (9.3%) were called active. The sample as a whole holds a higher share of actives than the screen did. Unmarked numbers belong to inactive results. Cut-off read from the data, not from the text of the source: active = inhibition mostly above about 28% (no sharp cut-off); inactive = mostly below about 43%.
Experiment: A qHTS for Small Molecule Inhibitors of Shiga Toxin; note: 0% is about no effect
Details: Vero cells, Shiga toxin protein synthesis inhibition reporter; at 38.7 µM, hits give high values

Structure (SMILES) | inhibition
CCOC(=O)C1=C(C)Nc2nc3ccccc3n2C1c1cccs1 (stereo not drawn) | -8.56%
Cc1cc(Nc2ccccc2)n(CCC#N)n1 | -1.92%
Cc1nc([N+](=O)[O-])cn1CC(=O)Nc1ccc2c(c1)OCO2 | -7.53%
CC(=O)Nc1ccc(S(=O)(=O)NC2Cc3ccccc3C2)cc1 | -3.63%
O=[N+]([O-])c1cc(C(F)(F)F)ccc1NCCc1ccncc1 | 2.61%
O=C(CCN1C(=O)[C@@H]2Cc3ccccc3CN2C1=O)NCc1ccccc1 | -1.35%
COc1cc(SC)ccc1C(=O)Nc1nc(C)cs1 | -19.5%
NS(=O)(=O)c1ccc(NC(=O)COC(=O)c2c3c(nc4ccccc24)/C(=C\c2ccc4c(c2)OCO4)CCC3)cc1 | 3.72% (active)
CC(C)(C)NC(=O)c1cc(NC(=O)c2ccco2)cc(NC(=O)c2ccco2)c1 | 24.3%
Cc1ccc2c(c1)N(CC(=O)N1CCC(C)CC1)C(=O)c1cccnc1O2 | 9.85%
CCOc1ccc(OCC)c(NC(=O)CCS(=O)(=O)c2ccc(C)cc2)c1 | -3.57%
CCC1(CC)NC(=O)N(CC(=O)OCC(=O)NC(=O)c2ccccc2)C1=O | 19.1%
c1csc(-c2cn3c(n2)SCC3)c1 | 16.5%
COc1ccc(C(=O)/C=C/c2ccc(-c3ccccc3)cc2)cc1CSCC(=O)O | -14.5%
CC(=O)c1nn(-c2cccc(C(F)(F)F)c2)c(=O)[nH]c1=O | 21.6%
CN(C(=O)CN1C(=O)/C(=C/c2ccc(Cl)cc2)SC1=S)C1CCS(=O)(=O)C1 (stereo not drawn) | -7.14%
O=C(NCCCn1ccnc1)/C(=C\c1ccccc1F)NC(=O)c1ccccc1 | -7.27%
Cc1cccc2c1cnn2C(=O)CCC(=O)NC1CCCCC1 | -4.08%
CC(C)NS(=O)(=O)c1ccc(OCC(=O)Nc2ccc3c(c2)OCCO3)cc1 | -9.12%
CCOc1ccc(C2C(C#N)=C(N)N(N(C)C)C3=C2C(=O)CCC3)cc1 (stereo not drawn) | -5.92%
CSc1ccc(/C=N\NC(=O)CC(=O)NC(C)C)cc1 | 14.5%
COc1ccc(OC)c(CNC(=O)CCc2nc(-c3cccs3)no2)c1 | 4.93%
CCN(CC(=O)NCc1cccs1)C(=O)c1cccc(S(=O)(=O)Nc2ccccc2OC)c1 | 25.8%
CCC(=O)Nc1nnc(S(=O)(=O)N2CCCc3ccccc32)s1 | -3.3%

Structure (SMILES) | inhibition
CC(=O)Cn1cnc2c(cnn2-c2ccccc2)c1=O | 34.2% (active)
COc1ccc(C(CNC(=O)c2cc3c(s2)CCCC3)N2CCOCC2)cc1 (stereo not drawn) | -16.3%
S=C(Nc1ccc2c(c1)OCO2)N1CCCC1 | 87.4% (active)
Cc1cccc(NC(=O)N2CCCCCC2)c1C | 46.2%
O=C(c1ccc(S(=O)(=O)N2CCCC2)cc1)N1CCN(c2ccccc2F)CC1 | -13.1%
Cc1ccnc(NC(=O)c2ccc(NC(=O)c3ccco3)cc2)c1 | 64.6% (active)
Cc1cccnc1NC(=O)c1cccc(S(=O)(=O)N2CCN(c3ccc(F)cc3)CC2)c1 | -9.4%
CCOc1cccc(/C=C/c2ccc3ccccc3n2)c1OC(C)=O | 50.8%
COc1ccc(C2CC(c3ccc([N+](=O)[O-])cc3)=NN2C(C)=O)cc1 (stereo not drawn) | 37.4% (active)
CCC1C(=O)NCCN1C(=O)c1ccc2nc(Cc3ccc(OC)cc3)oc2c1 (stereo not drawn) | 3.17%
O=C(CSCC(=O)Nc1cccc([N+](=O)[O-])c1)Nc1ccccc1 | 7.24%
COc1cc(-c2noc(C3CCCN(S(=O)(=O)c4cccc(Cl)c4)C3)n2)cc(OC)c1OC (stereo not drawn) | -8.14%
CC(=O)NC(CC(=O)Nc1cccc(S(=O)(=O)N2CCCC2)c1)c1ccccc1 (stereo not drawn) | -34.1%
O=C(CSc1nnc(-c2ccco2)n1Cc1ccccc1)NC(=O)NCc1ccco1 | 10.4%
O=C(Nc1ccccc1)Nc1nc2ccccc2s1 | 106% (active)
Cn1cc(C(=O)NCc2ccccc2F)cn1 | 14.6%
COc1ccc(C(=O)N/N=C(\C)CC(=O)Nc2ccc(Cl)cn2)cc1 | 97.1% (active)
CN1CCN(c2ccc(NC(=O)c3ccc4c(c3)[nH]c(=O)n4Cc3ccc(F)cc3)cc2)CC1 | -1.72%
Cc1nnc(N/N=C/c2cccs2)[nH]c1=O | 3.51%
COc1ccc(N2CCN(C(=O)c3ccc(N4CCCCS4(=O)=O)cc3)CC2)cc1 | 3.75%
CC(C)(C)C(=O)c1cnc(Nc2ccccc2)s1 | 87% (active)
CC1(C)Oc2ccc3ccc(=O)oc3c2/C(=N/O)C1=O | -11.1%
O=C(c1ccco1)N1CCN(C(=O)c2cc(-c3ccccc3F)no2)CC1 | 66.3% (active)
Cc1nn(Cc2ccc(Cl)cc2)c(Cl)c1/C=N/NC(=O)c1cccnc1 | -8.32%

— PubChem BioAssay AID2315 (National Center for Advancing Translational Sciences (NCATS), 2010)
